Source: PubChem BioAssay (Tox21)
Records with an inconclusive call do not appear. Active and inactive are the calls of the source. Unless noted, calls follow the shape of the dose curve; as a rule, active = well fitted curve in the direction sought with a large enough effect in the repeat runs; inconclusive = weak or mixed curves; inactive = no such curve, though single readings can be large; an effect the other way counts as inactive or inconclusive.

Columns and labels:
[1] = qHTS assay for identifying genotoxic compounds that show differential cytotoxicity against isogenic chicken DT40 cell lines with known DNA damage response pathways - wild type cell line (AID 743012); also: nearly all actives have a fitted effect of over 60% in size; also: potency is read from the fitted curve at half-maximal effect
Method in brief: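 Quantitative HTS on parental DT40 cells: 40 h compound treatment at 37 C/5% CO2, with viability then determined by CellTiter-Glo luminescence. Values serve as the DNA repair-proficient reference for differential cytotoxicity.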

[2] = qHTS assay for identifying genotoxic compounds that show differential cytotoxicity against isogenic chicken DT40 cell lines with known DNA damage response pathways - Rev3 mutant cell line (AID 743014); also: nearly all actives have a fitted effect of over 55% in size; also: potency is read from the fitted curve at half-maximal effect
[3] = qHTS assay to identify small molecule antagonists of the androgen receptor (AR) signaling pathway - cell viability counter screen (AID 743033; also: nearly all actives have a fitted effect of over 45% in size)
[4] = qHTS assay to identify small molecule antagonists of the androgen receptor (AR) signaling pathway using the MDA cell line - cell viability counter screen (AID 743041; also: nearly all actives have a fitted effect of over 45% in size)
Method in brief: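 MDA-kb2 AR-luc human breast carcinoma cells (MMTV-luciferase, AR/GR responsive) were treated with compounds plus R1881 agonist for 16 h at 37 °C. Viability was read as CellTiter-Fluor fluorescence in the same wells as the reporter assay.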

[5] = qHTS assay to identify small molecule antagonists of the thyroid receptor (TR) signaling pathway - cell viability counter screen (AID 743064); also: nearly all actives have a fitted effect of over 50% in size
Method in brief: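 In rat pituitary GH3.TRE-Luc reporter cells co-exposed to compound and 1 nM T3 for 23.5 h, cytotoxicity was assessed with CellTiter-Fluor in the same wells, read by fluorescence.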

[6] = qHTS assay to identify small molecule antagonists of the thyroid receptor (TR) signaling pathway (AID 743065); also: nearly all actives have a fitted effect of over 55% in size
Method in brief: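 GH3.TRE-Luc rat pituitary cells carrying two TR response elements driving luciferase were plated for 4 h, given compound plus 1 nM T3 (final), and incubated 23.5 h at 37 C. ONE-Glo luminescence measured reporter inhibition; CellTiter-Fluor fluorescence tracked cytotoxicity.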

[7] = test system: thyroid hormone receptor (rat, GH3 cells); experiment: qHTS assay to identify small molecule agonists of the thyroid receptor (TR) signaling pathway (AID 743066; calls by dose curve)
[8] = qHTS assay to identify small molecule antagonists of the estrogen receptor alpha (ER-alpha) signaling pathway - cell viability counter screen (AID 743074; calls by dose curve; also: nearly all actives have a fitted effect of over 45% in size)
[9] = qHTS assay to identify small molecule antagonists of the estrogen receptor alpha (ER-alpha) signaling pathway using the BG1 cell line - cell viability counter screen (AID 743081);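 also: compound given together with 17beta-estradiol as the ER stimulus; nearly all actives have a fitted effect of over 45% in size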
Aromatase (Homo sapiens) = Aromatase (Homo sapiens) (UniProt P11511); experiment: qHTS assay to identify aromatase inhibitors (AID 743083); also: nearly all actives have a fitted effect of over 55% in size
Sequence of Aromatase (Homo sapiens) (P11511 whole entry, looked up): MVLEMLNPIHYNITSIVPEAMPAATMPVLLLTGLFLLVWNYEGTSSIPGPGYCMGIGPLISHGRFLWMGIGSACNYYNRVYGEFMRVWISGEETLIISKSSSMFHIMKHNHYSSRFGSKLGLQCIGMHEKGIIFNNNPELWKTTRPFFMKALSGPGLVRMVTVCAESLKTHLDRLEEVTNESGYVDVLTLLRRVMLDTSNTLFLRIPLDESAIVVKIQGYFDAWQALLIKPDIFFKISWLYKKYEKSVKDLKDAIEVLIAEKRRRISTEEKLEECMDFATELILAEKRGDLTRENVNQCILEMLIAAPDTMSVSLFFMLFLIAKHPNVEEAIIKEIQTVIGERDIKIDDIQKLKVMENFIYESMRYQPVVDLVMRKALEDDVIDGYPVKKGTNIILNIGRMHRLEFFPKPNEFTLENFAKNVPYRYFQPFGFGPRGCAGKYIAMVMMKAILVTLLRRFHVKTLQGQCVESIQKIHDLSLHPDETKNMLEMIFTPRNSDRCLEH

[10] = qHTS assay for identifying genotoxic compounds that show differential cytotoxicity against isogenic chicken DT40 cell lines with known DNA damage response pathways - Rad54/Ku70 mutant cell line (AID 743015); also: nearly all actives have a fitted effect of over 60% in size; also: potency is read from the fitted curve at half-maximal effect
[11] = biological target: Estrogen receptor (Homo sapiens) (UniProt P03372); experiment: qHTS assay to identify small molecule antagonists of the estrogen receptor alpha (ER-alpha) signaling pathway (AID 743069; active = well fitted curve in the direction sought with a large enough effect in the signal ratio in the repeat runs, not every such curve was filed as active; the % refers to the signal ratio)
Sequence of Estrogen receptor (Homo sapiens) (P03372 whole entry, looked up): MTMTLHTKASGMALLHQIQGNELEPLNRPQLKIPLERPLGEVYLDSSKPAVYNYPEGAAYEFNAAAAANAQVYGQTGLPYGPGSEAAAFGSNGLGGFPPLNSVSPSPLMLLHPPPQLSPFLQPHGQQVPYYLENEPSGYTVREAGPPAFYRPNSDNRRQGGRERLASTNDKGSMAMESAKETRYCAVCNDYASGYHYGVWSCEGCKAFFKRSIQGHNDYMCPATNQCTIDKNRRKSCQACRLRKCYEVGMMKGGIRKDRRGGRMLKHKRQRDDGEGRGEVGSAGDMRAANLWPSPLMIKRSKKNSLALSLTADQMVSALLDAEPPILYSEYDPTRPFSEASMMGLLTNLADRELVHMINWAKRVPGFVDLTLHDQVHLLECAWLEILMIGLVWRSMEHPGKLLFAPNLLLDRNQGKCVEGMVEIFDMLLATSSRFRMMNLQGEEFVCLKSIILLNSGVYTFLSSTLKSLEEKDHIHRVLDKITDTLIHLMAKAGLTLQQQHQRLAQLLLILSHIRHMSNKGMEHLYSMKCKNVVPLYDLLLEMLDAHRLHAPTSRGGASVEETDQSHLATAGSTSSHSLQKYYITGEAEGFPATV
Method in brief: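 HEK293 cells stably carrying an ER-alpha-UAS-bla beta-lactamase reporter were pre-cultured overnight in 2% charcoal-stripped FBS medium. Test compounds in DMSO were added together with 17beta-estradiol for 18 hr at 37C. Read-out was fluorescence after 2 hr with LiveBLAzer B/G FRET substrate at room temperature.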

[12] = biological target: Estrogen receptor (Homo sapiens) (UniProt P03372); experiment: qHTS assay to identify small molecule agonists of the estrogen receptor alpha (ER-alpha) signaling pathway (AID 743075; calls by dose curve)
[13] = biological target: Estrogen receptor (Homo sapiens) (UniProt P03372); experiment: qHTS assay to identify small molecule agonists of the estrogen receptor alpha (ER-alpha) signaling pathway using the BG1 cell line (AID 743079); conditions: BG1Luc4E2 cells, ERE-luciferase agonist, 22 h; also: nearly all actives have a fitted effect of over 20% in size; also: potency is read from the fitted curve at half-maximal effect
[14] = qHTS assay to identify small molecule antagonists of the estrogen receptor alpha (ER-alpha) signaling pathway using the BG1 cell line (AID 743080; calls by dose curve;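 also: BG1 cells stimulated with 17beta-estradiol alongside compound; nearly all actives have a fitted effect of over 25% in size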)
Method in brief: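 Quantitative HTS on the Tox21 10K library: BG1 cells with endogenous ER-alpha and ERE-luciferase reporter, 17beta-estradiol stimulation, 21.5 h compound exposure, luminescence endpoint with parallel fluorescence cytotoxicity counter-read.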
% is scaled to controls: 0 for no effect and ±100 for the full control effect.

COC(=O)c1ccccc1S(=O)(=O)NC(=O)Nc1nc(C)cc(C)n1
inactive: Potency [1] | Potency [2] | Potency [3] | Potency [4] | Potency [5] | Potency [6] | Potency [7] | outcome [8] | Potency [9] | Potency (Aromatase (Homo sapiens))

ClC(Cl)(Cl)C(Cl)(Cl)Cl
inactive: Potency [1] | Potency [2] | Potency [10] | Potency [4] | Potency [6] | Potency [7] | Potency [11] | outcome [8] | Potency [12] | activation ([13]; at 95 µM (top of the series)) -4.65% | Potency [14] | Potency [9] | Potency (Aromatase (Homo sapiens))

CC1(C(=O)Nc2ccc(O)c(Cl)c2Cl)CCCCC1
active: Potency [1] 68.6 µM | Potency [2] 61.1 µM | Potency [10] 61.1 µM
inactive: Potency [3] | Potency [4] | Potency [7] | outcome [8] | Potency [9]

O=C(O)C(Br)CBr (centres undefined)
inactive: Potency [10] | Potency [3] | Potency [4] | Potency [5] | Potency [6] | Potency [7] | outcome [8] | Potency [12] | activation ([13]; at 95 µM (top of the series)) -6.3% | Potency [14] | Potency [9] | Potency (Aromatase (Homo sapiens))

NC1=NC(=O)C(c2ccccc2)O1 (centres undefined)
inactive: Potency [1] | Potency [10] | Potency [4] | Potency [6] | Potency [7] | outcome [8] | Potency [9]

O=C(Oc1ccc(Br)cc1)N1CCN2CCC1CC2
inactive: Potency [4] | Potency [7] | Potency [11] | outcome [8] | Potency [12] | activation ([13]; at 70.3 µM (top of the series)) 1.03% | Potency [9] | Potency (Aromatase (Homo sapiens))
active: Potency [2] 54.5 µM | Potency [10] 61.1 µM

CN/C(=N\[N+](=O)[O-])NCC1CCOC1 (centres undefined)
inactive: Potency [1] | Potency [2] | Potency [4] | Potency [5] | Potency [6] | Potency [7] | outcome [8] | Potency [9] | Potency (Aromatase (Homo sapiens))

COC(=O)c1ccccc1S(=O)(=O)NC(=O)N(C)c1nc(C)nc(OC)n1
inactive: Potency [2] | Potency [10] | Potency [3] | Potency [4] | Potency [5] | Potency [6] | Potency [7] | Potency [11] | outcome [8] | Potency [12] | Potency [14] | Potency [9] | Potency (Aromatase (Homo sapiens))

CNC(=O)Oc1cccc(C(C)C)c1
inactive: Potency [1] | Potency [2] | Potency [10] | Potency [4] | Potency [5] | Potency [6] | Potency [7] | outcome [8] | Potency [9] | Potency (Aromatase (Homo sapiens))

c1coc(-c2nc3ccccc3[nH]2)c1
active: Potency [1] 54.5 µM | Potency [2] 24.3 µM | Potency [13] 30.6 µM
inactive: Potency [4] | Potency [5] | Potency [6] | Potency [7] | Potency [11] | outcome [8] | Potency [9] | Potency (Aromatase (Homo sapiens))

C(CCOCC1CO1)COCC1CO1 (centres undefined)
active: Potency [1] 12 µM | Potency [2] 1.07 µM
inactive: Potency [3] | Potency [4] | Potency [5] | Potency [7] | Potency [12] | activation ([13]; at 70.3 µM (top of the series)) 0.112% | Potency [14] | Potency [9] | Potency (Aromatase (Homo sapiens))
